The text below walks through data of the supplement of paper PMC11417369.

± gives the standard deviation of the averaged measurements. Whole data set: some 25,000 sequences, median “ln(normalized median fluorescence intensity)” near 10, cut for the highest 2% near 12. Only a selection was taken, and the highest values are over-represented in it overall.

The test deals with PfAP2-G AP2 domain (GST-tagged). In words: gcPBM binding intensity (ln(normalized median fluorescence intensity)); higher = stronger DNA binding. Put shortly:
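For binding intensity, the highest Masliner-normalised natural-log median intensity across replicate spots of either probe orientation was taken. Protein bound to the array was stained with Alexa488 anti-GST antibody and scanned at 488 nm. The protein, GST-tagged P. falciparum DNA-binding domains from E. coli at about 25 μg on average, had been applied for 1 h to an Agilent 4 × 180k array of primer-extended double-stranded 36-bp intergenic genomic probes and negative controls.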
For “TAAATTATAACGTGCACACATATTTAAAATGAAATG [CACACA_site2820]”, the “gcPBM binding intensity (ln)” value was 10.6 ± 0.45.
In the case of “AATTATTTTATGAAAAGTACACATTGTTTTAATTCT [XGTACX_site4506]”, the “gcPBM binding intensity (ln)” value stood at 11.4 ± 0.98.
On to “TATAATATGTTTGATGGTACACGTAAACACCTTGCA [XGTACX_site1643]”, for which the “gcPBM binding intensity (ln)” value came to 11.1 ± 0.68.
“AACATATAAAAATGTGCACACACACCCATATATATA [CACACA_site1525]”: the “gcPBM binding intensity (ln)” value was found to be 10.4 ± 0.3.
For “AACGATATATGTACTACACACATTATGTCATCCTAT [CACACA_site2464]”, the “gcPBM binding intensity (ln)” value stood at 11.5 ± 0.83.
“AAAAAAATAAAATATATATATATATATATATATATA [GTGCAC_negctrl_site706]”: the “gcPBM binding intensity (ln)” value is 9.96 ± 0.89.
Turning to “TTATATTTATTTATTTGTACATATTTTTTTTTATAT [XGTACX_site1669]”, the “gcPBM binding intensity (ln)” value came out at 11.2 ± 0.67.
As for “GCTTTTAAAATAATTGGTACACATGTATAAATTCAA [XGTACX_site2327]”, the “gcPBM binding intensity (ln)” value was determined as 11.1 ± 0.69.
As to “AAAAAAATTAAATGGGGTACAATAAGGGTCAAATAT [XGTACX_site8669]”, the “gcPBM binding intensity (ln)” value worked out at 11.6 ± 0.93.
With “AAAAGTGTATGTAGGTGTACTTTTTATTTCTTCTTT [XGTACX_site8819]”, the “gcPBM binding intensity (ln)” value was found to be 11.6 ± 0.98.
Turning to “ATATATATATATATATGTACGTAAACAAAAATTTAT [XGTACX_site6780]”, the “gcPBM binding intensity (ln)” value is 11.4 ± 0.91.
Regarding “ATATATATATTAACAATACACACGTGTATACCTTAT [CACACA_site2217]”, the “gcPBM binding intensity (ln)” value came to 10.38 ± 0.078.
The result for “TATATAATGGTAAAAACACACAAATATGAAGATGTT [CACACA_site722]” reads 9.87 ± 0.16.
With “TTGTAATATCTTGTCACACATATATATATATATATA [CACACA_site4937]”, the “gcPBM binding intensity (ln)” value was 10.1 ± 0.26.
For “TTGTAGATATTTATATGTACGAATTTATAAATATAG [XGTACX_site3611]”, the “gcPBM binding intensity (ln)” value came to 11.1 ± 0.76.
For the sequence “AAAAAAAAATAAAAAAGTACAGGTAAATATATATAT [XGTACX_site5812]”, the “gcPBM binding intensity (ln)” value worked out at 11.5 ± 1.2.
For “CCAATAATATATAGAAGTACAGAAAAAAAAAAAAAA [XGTACX_site2049]”, the “gcPBM binding intensity (ln)” value amounted to 11.5 ± 1.1.
Then “GCAAATGTGAAAACGTGTACACATTTTATTTAATTT [XGTACX_site8000]”, with 11.7 ± 1.
Consider “AACACAAGAACAGAACGTACACACACATATATATAT [XGTACX_site7347]”, for which the “gcPBM binding intensity (ln)” value was 11.3 ± 0.61.
Turning to “AATAGTTATTCCAGGTGTACATAACATATAATTTAC [XGTACX_site1340]”, the “gcPBM binding intensity (ln)” value was 11.5 ± 0.95.
Take “AACACCAATTCATATGCACACACATCTGCATATTAT [CACACA_site8523]”: the “gcPBM binding intensity (ln)” value amounted to 10.12 ± 0.078.
On to “TAGTAGTTATCATTAACATGCAATAATATTATTTAA [TGCATGCA_site178]”, for which the “gcPBM binding intensity (ln)” value is 9.635 ± 0.035.
Consider “TTTGTCATTTTATTATGTACTCAGCATATAGGGGGG [XGTACX_site505]”, for which the “gcPBM binding intensity (ln)” value was found to be 11.7 ± 0.66.
Consider “ACCTAAAATAACTACACACACATAAAAAAAAAAAAA [CACACA_site2529]”, for which the “gcPBM binding intensity (ln)” value was determined as 10.1 ± 0.47.
Turning to “TATAAATATATATTTTGTACTTAATATAAATTTATA [XGTACX_site7996]”, the “gcPBM binding intensity (ln)” value turned out to be 11 ± 0.62.
With “AATATATAAATTGACACACACATATATACATATATA [CACACA_site1213]”, the “gcPBM binding intensity (ln)” value turned out to be 10.1 ± 0.11.
The result for “ATATATATATATATATGTACATATTTTATTTAATTT [XGTACX_site1807]” reads 11.2 ± 0.69; that for “GACATTAAAATGAAATATACATATATATGTATATAT [TGCATGCA_negctrl_site601]”, 9.635 ± 0.049; that for “TAGTTAATATGAAAAAGTACACGTTTCAGTGAAAGT [XGTACX_site7402]”, 11.7 ± 1.
“TATATTTATTATAACACACACATATATATATTATAT [CACACA_site1061]”: the “gcPBM binding intensity (ln)” value worked out at 9.905 ± 0.064.
For “CTTTAAACCCTGAACACACACAAATACACCCAAAAA [CACACA_site4297]”, the “gcPBM binding intensity (ln)” value came out at 10.7 ± 0.54.
“ACATACATACCCCCACGTACGTACCGAAACACCACC [XGTACX_site1982]”: the “gcPBM binding intensity (ln)” value stood at 11.5 ± 0.74.
As to “TATATATACATATACACACACACACCGATATATATA [CACACA_site8706]”, the “gcPBM binding intensity (ln)” value was determined as 10.1 ± 0.26.
Take “AATTATTCTATATATTGTACATGTTTGTTTTTTTTT [XGTACX_site3130]”: the “gcPBM binding intensity (ln)” value stood at 10.9 ± 0.42.
Turning to “TTTTTTTTTTTGTTCACACATATACTTTTATTTTGG [CACACA_site4250]”, the “gcPBM binding intensity (ln)” value worked out at 10.2 ± 0.23.
As for “AAATCATATTCTTATTTTATTTTTTTTATTTTTTAT [XGTACX_negctrl_site166]”, the “gcPBM binding intensity (ln)” value was found to be 9.55 ± 0.17.
As for “GTTATAAAATATGGCACACAAAATGTAAGTAAATGA [CACACA_site1458]”, the “gcPBM binding intensity (ln)” value was 10.5 ± 0.2.
In the case of “TATATATATATTATATGTACACATTTGTGAATTATT [XGTACX_site5848]”, the “gcPBM binding intensity (ln)” value was 11.5 ± 0.85.
Take “TACATATTTTTTATATGTACATATTTTTTATGTGTA [XGTACX_site442]”: the “gcPBM binding intensity (ln)” value was determined as 11.4 ± 0.77.
The result for “CATGCTTATATGTGCACACACAAAAGAAAAGAAAAA [CACACA_site1655]” reads 10.6 ± 0.62; that for “TATAAATATTATAATTGTACATATTATAAAAATTTT [XGTACX_site2719]”, 11 ± 0.75.
Then “ATATATATATATATGTGTACACAAAAAATATTATAT [XGTACX_site5741]”, with 11.6 ± 0.83.
Consider “TTTTTTTTTTTAATATGTACGTAAAATAAGTTTAAA [XGTACX_site6495]”, for which the “gcPBM binding intensity (ln)” value was 11.4 ± 0.95.
As for “CATATTTTCTTGTGTACACATTTATTTTATACTATA [CACACA_site6032]”, the “gcPBM binding intensity (ln)” value stood at 11.7 ± 0.97.
In the case of “TGTGAAATAAAATTTGTACACACATATATATATATA [CACACA_site8093]”, the “gcPBM binding intensity (ln)” value is 11.1 ± 0.73.
